Data as given in PubChem BioAssay (EPA / NIEHS).
The source made the active and inactive calls. Rule for the calls: active = hit-call score of the fitted dose curve at least 0.9, where 1 is the maximum; inactive = score below 0.9.

How the values were obtained:
[1] = ATG_CRE_CIS: Attagene CIS-FACTORIAL HepG2 Assay for human cAMP Responsive Element (CRE) binding protein 3 (AID 2282926); conditions: HepG2 CRE cis-reporter, Attagene multiplexed mRNA; actives raise or lower the signal
How it was run: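 Endogenous CRE-binding activity in HepG2 is reported through a cis-regulated transfected reporter. Following a day of exposure, mRNA levels are determined by reverse transcription PCR and fluorescent fragment analysis; fits run in both directions versus DMSO.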

[2] = molecular target: CCAAT/enhancer-binding protein beta (Homo sapiens) (UniProt P17676); test: ATG_C_EBP_CIS: Attagene CIS-FACTORIAL HepG2 Assay for human CCAAT/Enhancer Binding Protein (C/EBP) beta (AID 2282927); conditions: HepG2 Attagene cis-factorial transcription factor reporter; actives raise or lower the signal
How it was run: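 Chemical-treated HepG2 cells (24 h) bearing cis-regulated reporter constructs were processed for total RNA, then reverse transcription, PCR amplification, fluorescent primer extension and fragment analysis; gain- and loss-of-signal were fitted against DMSO.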

[3] = ATG_CMV_CIS: Attagene CIS-FACTORIAL HepG2 Assay for human CMV (Internal Marker) (AID 2282928); conditions: HepG2 CMV promoter reporter, transcription factor profiling; actives raise or lower the signal;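 note: endpoint acts as a background internal control marker rather than a target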
How it was run: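 Endogenous transcription factor activity read in HepG2 via transfected cis-promoter reporter units. After 24 h dosing, reporter mRNA measured by RT-PCR/capillary electrophoresis; gain or loss of signal fit relative to DMSO.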

[4] = ATG_DR4_LXR_CIS: Attagene CIS-FACTORIAL HepG2 Assay for human Liver X Receptor (LXR), DR4 submotif (AID 2282929); conditions: HepG2 Attagene DR4 cis-reporter, mRNA transcription; actives raise or lower the signal
How it was run: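 After transient transfection with multiplexed cis-promoter reporter units, HepG2 cells received test chemicals for 24 h. Reporter mRNA induction, detected by fluorescence after RT-PCR and capillary electrophoresis, was scored relative to DMSO.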

[5] = molecular target: Aryl hydrocarbon receptor (Homo sapiens) (UniProt P35869); test: ATG_Ahr_CIS: Attagene CIS-FACTORIAL HepG2 Assay for human Aryl Hydrocarbon Receptor (Ahr) (AID 2282930); conditions: HepG2 AhR cis-factorial reporter transcription; actives raise or lower the signal
How it was run: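 Following 24 h of chemical dosing, transfected HepG2 liver cells with cis-driven reporter units were lysed for RNA; reporter mRNA was quantified via RT-PCR and capillary electrophoresis, and responses fitted bidirectionally from DMSO.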

[6] = ATG_AP_1_CIS: Attagene CIS-FACTORIAL HepG2 Assay for human Activator Protein 1 (AP-1) (AID 2282931); conditions: HepG2 Attagene cis-factorial AP-1 reporter mRNA; actives raise or lower the signal
How it was run: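 After 24 h incubation with test chemical, RNA from transfected HepG2 cells was reverse-transcribed, amplified, fluorescently labelled and digested before capillary electrophoresis. Reporters were driven by cis-regulatory promoters; activity fitted bidirectionally versus DMSO.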

[7] = ATG_AP_2_CIS: Attagene CIS-FACTORIAL HepG2 Assay for human Activator Protein 2 (AP-2) (AID 2282932); conditions: HepG2 AP-2 cis-reporter, Attagene transcription factor profiling; actives raise or lower the signal
How it was run: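 Bidirectional curve fitting against DMSO was applied to reporter mRNA signals from HepG2 cells 24 h after dosing. Cis-promoter reporter units, transiently transfected, were read by RT-PCR plus capillary electrophoresis.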

[8] = ATG_BRE_CIS: Attagene CIS-FACTORIAL HepG2 Assay for human Bone Morphogenetic Protein (BMP) Response Element (BRE) (AID 2282933); conditions: HepG2 BMP response element reporter, Attagene transcription factor profiling; actives raise or lower the signal
How it was run: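 Multiplexed cis-reporter assay, HepG2, 24 h exposure. mRNA from reporter units quantified via RT-PCR/CE; DMSO baseline; bidirectional curve fit.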

[9] = molecular target: Transcription factor E2F1 (Homo sapiens) (UniProt Q01094); test: ATG_E2F_CIS: Attagene CIS-FACTORIAL HepG2 Assay for human E2F Transcription Factor 1 (AID 2282935); conditions: HepG2 Attagene cis-reporter, E2F reporter RNA transcripts; actives raise or lower the signal
How it was run: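 Multiplexed cis-reporter assay: HepG2, transient transfection, 24 h dosing, mRNA quantitation by labeled RT-PCR and CE.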

[10] = ATG_E_Box_CIS: Attagene CIS-FACTORIAL HepG2 Assay for human Enhancer Box (E-box) (AID 2282936); conditions: HepG2 E-box cis-reporter transcription, actives raise or lower the signal
How it was run: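 Multiplexed CIS reporter system in transiently transfected HepG2 cells measures native transcription factor activity. Reporter RNA after 24 h exposure is profiled by RT-PCR-capillary electrophoresis.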

[11] = ATG_M_61_CIS: Attagene CIS-FACTORIAL HepG2 Assay for M61 Transcription Factor (Internal Marker) (AID 2282937); conditions: HepG2 Attagene CIS-FACTORIAL M61 internal marker reporter; actives raise or lower the signal
How it was run: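 Using transiently transfected HepG2 liver cells, reporter transcript levels were assessed 24 h post-dosing by RT-PCR and capillary electrophoresis. Changes in either direction were fitted relative to DMSO controls.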

[12] = ATG_M_19_CIS: Attagene CIS-FACTORIAL HepG2 Assay for M19 Transcription Factor (Internal Marker) (AID 2282939); conditions: HepG2 Attagene CIS-FACTORIAL M19 internal marker reporter; actives raise or lower the signal
How it was run: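 Signals come from fluorescence of labelled reporter-specific PCR fragments resolved by capillary electrophoresis, following 24 h treatment of HepG2 cells transfected with cis-promoter reporter units; activity was fitted in both directions relative to DMSO.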

[13] = ATG_Ets_CIS: Attagene CIS-FACTORIAL HepG2 Assay for human Erythroblast Transformation Specific (ETS) (AID 2282941); conditions: HepG2 ETS cis-reporter transcription, actives raise or lower the signal
How it was run: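 Steps: transfect HepG2 with multiple reporter units; treat compound 24 h; isolate RNA, DNase-treat, reverse-transcribe; PCR-amplify, label with 6-FAM, digest with HpaI; separate by capillary electrophoresis. Activity fitted both directions versus DMSO.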

[14] = molecular target: Hepatocyte nuclear factor 3-beta (Homo sapiens) (UniProt Q9Y261); test: ATG_FoxA2_CIS: Attagene CIS-FACTORIAL HepG2 Assay for human Forkhead box A2 (FOXA2) (AID 2282942); conditions: HepG2 cis-reporter transcription factor activity, 24 h; actives raise or lower the signal
How it was run: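 Fluorescence signal of reporter cDNA fragments, separated by capillary electrophoresis, reflects endogenous transcription factor activity in transfected HepG2 after 24 h. Both increases and decreases fitted against DMSO.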

[15] = ATG_FoxO_CIS: Attagene CIS-FACTORIAL HepG2 Assay for human Forkhead box O (FoxO) (AID 2282943); conditions: HepG2 Attagene cis-reporter, FoxO element, mRNA; actives raise or lower the signal
How it was run: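 24 h chemical exposure, HepG2 with transient cis-MRTU transfection. RNA extraction, oligo(dT) RT, reporter-specific PCR, primer-extension labelling, HpaI digestion, CE fragment analysis; bidirectional fit, DMSO baseline.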

[16] = ATG_GATA_CIS: Attagene CIS-FACTORIAL HepG2 Assay for human GATA Binding Protein (AID 2282944); conditions: HepG2 GATA cis-element reporter, Attagene multiplex mRNA; actives raise or lower the signal
How it was run: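 After transfecting HepG2 cells with multiple cis-regulated reporter units, chemicals are dosed for 24 h; isolated RNA undergoes RT-PCR and fluorescent labeling before capillary electrophoresis, with activity expressed against DMSO.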

[17] = ATG_GLI_CIS: Attagene CIS-FACTORIAL HepG2 Assay for human Zinc Finger Protein GLI1 (AID 2282945); conditions: HepG2, Attagene cis-factorial reporter mRNA, GLI element; actives raise or lower the signal
How it was run: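 HepG2 cells transiently transfected with cis-promoter multiplexed reporter units report endogenous transcription factor activity. After 24 h chemical exposure, reporter mRNA was quantified by RT-PCR, 6-FAM labelling, HpaI digestion and capillary electrophoresis, with bidirectional fitting against DMSO.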

[18] = ATG_ERE_CIS: Attagene CIS-FACTORIAL HepG2 Assay for Estrogen Response Element (ERE) (AID 2282940); conditions: HepG2 ERE cis-reporter, Attagene RNA transcript; actives raise or lower the signal
How it was run: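 Fluorescence of capillary-separated, FAM-labelled reporter cDNA fragments indicates reporter mRNA levels in HepG2 cells exposed to chemicals for 24 h. Transient transfection with cis-regulated units; data fitted in both directions against DMSO.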

[19] = ATG_EGR_CIS: Attagene CIS-FACTORIAL HepG2 Assay for human Early Growth Response 1 (EGR1) (AID 2282938); conditions: HepG2 Attagene CIS-FACTORIAL EGR reporter mRNA; actives raise or lower the signal
How it was run: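 Fluorescent capillary-electrophoresis signal of reporter cDNA fragments serves as read-out. HepG2 cells bear transiently transfected cis-promoter reporter units and are exposed 24 h; gain- or loss-of-signal is fitted against DMSO.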

Measured: AC50

Aryl hydrocarbon receptor (Homo sapiens), sequence (P35869 whole entry, looked up): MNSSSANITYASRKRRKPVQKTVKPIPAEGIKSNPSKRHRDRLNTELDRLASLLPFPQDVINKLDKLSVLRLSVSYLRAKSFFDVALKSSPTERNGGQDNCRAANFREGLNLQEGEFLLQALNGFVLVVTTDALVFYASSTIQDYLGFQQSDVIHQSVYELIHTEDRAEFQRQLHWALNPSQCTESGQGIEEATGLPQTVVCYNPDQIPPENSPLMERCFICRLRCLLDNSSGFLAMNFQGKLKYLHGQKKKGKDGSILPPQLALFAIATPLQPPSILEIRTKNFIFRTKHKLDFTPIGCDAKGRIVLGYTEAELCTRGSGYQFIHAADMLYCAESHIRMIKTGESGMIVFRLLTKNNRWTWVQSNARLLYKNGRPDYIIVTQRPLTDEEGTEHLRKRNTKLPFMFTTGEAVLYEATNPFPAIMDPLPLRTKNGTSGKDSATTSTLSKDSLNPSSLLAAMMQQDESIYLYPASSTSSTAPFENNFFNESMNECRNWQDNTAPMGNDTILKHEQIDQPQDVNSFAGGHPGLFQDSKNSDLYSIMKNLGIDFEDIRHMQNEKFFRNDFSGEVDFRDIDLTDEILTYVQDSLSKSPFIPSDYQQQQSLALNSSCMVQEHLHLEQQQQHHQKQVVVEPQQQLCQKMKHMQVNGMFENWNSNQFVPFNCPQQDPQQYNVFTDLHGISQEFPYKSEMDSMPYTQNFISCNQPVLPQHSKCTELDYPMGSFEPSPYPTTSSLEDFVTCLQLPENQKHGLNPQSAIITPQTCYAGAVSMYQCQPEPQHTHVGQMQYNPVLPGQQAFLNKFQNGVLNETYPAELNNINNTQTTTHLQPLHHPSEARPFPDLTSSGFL
Hepatocyte nuclear factor 3-beta (Homo sapiens), sequence (Q9Y261 whole entry, looked up, the tested form may be a part): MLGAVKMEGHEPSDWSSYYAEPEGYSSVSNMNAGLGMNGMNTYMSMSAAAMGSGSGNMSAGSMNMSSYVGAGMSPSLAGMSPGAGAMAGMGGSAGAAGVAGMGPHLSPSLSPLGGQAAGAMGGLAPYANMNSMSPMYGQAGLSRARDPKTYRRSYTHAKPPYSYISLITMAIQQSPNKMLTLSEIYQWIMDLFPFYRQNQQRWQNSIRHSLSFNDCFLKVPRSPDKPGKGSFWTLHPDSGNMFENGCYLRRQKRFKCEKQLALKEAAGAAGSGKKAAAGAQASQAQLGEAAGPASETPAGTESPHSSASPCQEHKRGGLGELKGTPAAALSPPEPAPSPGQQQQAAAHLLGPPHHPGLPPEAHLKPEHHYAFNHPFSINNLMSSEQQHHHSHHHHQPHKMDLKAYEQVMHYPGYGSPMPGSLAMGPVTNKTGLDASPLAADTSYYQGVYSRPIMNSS
CCAAT/enhancer-binding protein beta (Homo sapiens), sequence (P17676 whole entry, looked up, the tested form may be a part): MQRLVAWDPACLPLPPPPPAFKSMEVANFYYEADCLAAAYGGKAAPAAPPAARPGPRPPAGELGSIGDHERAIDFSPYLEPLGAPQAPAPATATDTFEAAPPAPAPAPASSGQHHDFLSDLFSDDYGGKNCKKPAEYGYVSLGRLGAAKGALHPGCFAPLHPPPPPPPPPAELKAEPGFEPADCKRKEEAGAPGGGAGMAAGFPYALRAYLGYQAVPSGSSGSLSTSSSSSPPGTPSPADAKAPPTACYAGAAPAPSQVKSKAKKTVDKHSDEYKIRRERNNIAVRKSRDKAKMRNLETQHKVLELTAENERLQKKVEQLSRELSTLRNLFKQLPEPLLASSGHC
Transcription factor E2F1 (Homo sapiens), sequence (Q01094 whole entry, looked up): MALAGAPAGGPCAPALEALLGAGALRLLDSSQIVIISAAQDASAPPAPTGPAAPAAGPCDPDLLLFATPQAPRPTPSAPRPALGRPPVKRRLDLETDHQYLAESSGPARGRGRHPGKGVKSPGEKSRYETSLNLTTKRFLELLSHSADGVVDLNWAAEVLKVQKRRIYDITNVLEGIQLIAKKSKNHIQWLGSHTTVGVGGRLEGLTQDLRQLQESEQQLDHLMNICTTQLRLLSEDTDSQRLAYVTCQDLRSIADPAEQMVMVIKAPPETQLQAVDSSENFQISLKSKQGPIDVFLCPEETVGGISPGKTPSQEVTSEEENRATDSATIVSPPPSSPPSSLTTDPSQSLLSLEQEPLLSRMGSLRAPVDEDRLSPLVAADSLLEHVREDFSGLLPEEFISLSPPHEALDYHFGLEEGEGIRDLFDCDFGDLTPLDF

Sc1nc(S)nc(S)n1
not listed: [18] | [19]
inactive: all other assays above

CC(C)(C)c1n[nH]c(=S)n(N)c1=O
active: [5] 23.9 µM
not listed: [19]
inactive: all other assays above

CC(C)C1CCC(O)CC1 (stereo unspecified)
not listed: [15] | [16] | [18]
inactive: all other assays above

C=CC(C)(CCC=C(C)C)OC=O (stereo unspecified)
not listed: [16] | [19]
inactive: all other assays above

COc1cc(C(C)(C)C)c(O)c(C(C)(C)C)c1
not listed: [12] | [13] | [18]
inactive: all other assays above

CC1=CCC2C(C1)C2(C)C (stereo unspecified)
active: [18] 82 µM
not listed: [12] | [15]
inactive: all other assays above

OC1OC[C@@H](O)[C@H](O)[C@H]1O (stereo partly specified)
not listed: [15] | [18]
inactive: all other assays above

CNC(=O)Oc1ccc2c(c1)[C@]1(C)CCN(C)[C@@H]1N2C
not listed: [11]
inactive: all other assays above
